The values below come from PubChem BioAssay (EPA / NIEHS).

Inconclusive results are not listed. More than one record can exist for a structure, and the calls need not agree. Calls of active or inactive are those of the source. The calls were made as follows: active = hit-call score of the fitted dose curve at least 0.9, where 1 is the maximum; inconclusive = response in the unintended direction; inactive = score below 0.9.

human Thyroid Receptor alpha (THRa1), THRA (gene 7067), sequence (P10827 whole entry, looked up): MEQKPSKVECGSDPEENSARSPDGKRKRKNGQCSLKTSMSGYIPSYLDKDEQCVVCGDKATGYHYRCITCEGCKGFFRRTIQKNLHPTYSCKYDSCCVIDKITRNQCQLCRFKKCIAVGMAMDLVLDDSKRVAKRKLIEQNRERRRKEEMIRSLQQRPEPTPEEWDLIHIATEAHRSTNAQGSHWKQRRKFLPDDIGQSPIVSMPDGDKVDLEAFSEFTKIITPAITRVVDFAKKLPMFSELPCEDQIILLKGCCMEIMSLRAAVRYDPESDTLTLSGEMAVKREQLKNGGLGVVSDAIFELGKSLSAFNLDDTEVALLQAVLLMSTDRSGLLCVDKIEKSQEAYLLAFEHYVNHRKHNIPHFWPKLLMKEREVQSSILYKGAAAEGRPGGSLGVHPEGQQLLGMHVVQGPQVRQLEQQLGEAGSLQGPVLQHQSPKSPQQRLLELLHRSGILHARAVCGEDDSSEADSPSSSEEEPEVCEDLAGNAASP

This experiment addresses human Thyroid Receptor alpha (THRa1), THRA (gene 7067) (UniProt P10827). In words: ATG_THRa1_TRANS: Attagene TRANS-FACTORIAL HepG2 Assay for human Thyroid Receptor alpha (THRa1) (AID 2283014). Here is the method:
ATG_TRANS is a cell-based, multiplexed-readout assay that uses HepG2, a human liver cell line, with measurements taken at 24 hours after chemical dosing in a 24-well plate.ATG_THRa1_TRANS is one of 30 assay component(s) measured or calculated from the ATG_TRANS assay. It is designed to make measurements of mRNA induction, a form of inducible reporter, as detected with fluorescence intensity signals by Reverse transcription polymerase chain reaction (RT-PCR) and Capillary electrophoresis technology.Data from the assay component ATG_THRa1_TRANS was analyzed into 1 assay endpoint. This assay endpoint, ATG_THRa1_TRANS, was analyzed in the positive analysis fitting direction relative to DMSO as the negative control and baseline of activity. Using a type of inducible reporter, measures of mRNA for gain-of-signal activity can be used to understand the reporter gene at the transcription factor-level as they relate to the gene THRA. Furthermore, this assay endpoint can be referred to as a primary readout, because this assay has produced multiple assay endpoints where this one serves a reporter gene function. To generalize the intended target to other relatable targets, this assay endpoint is annotated to the nuclear receptor intended target family, where the subfamily is non-steroidal.
Human liver HepG2 cells are transiently transfected with multiple reporter transcription units (MRTUs) in 6-well plates using FuGene 6 reagent (Roche; 3 ml FuGene/1 mg DNA). The MRTU constructs are regulated by a cis-regulating element (promoter). […] A major difference between the CIS and TRANS system is that in CIS activities of endogenous TFs are measured, whereas the TRANS assay evaluates changes in activities of exogenous, chimeric NR-Gal4 proteins. […] At the end of 24 hour incubation, total RNA was isolated using TriZol reagent (Invitrogen). The isolated RNA is then reverse-transcribed using oligo(dT) primer and Mo-MLV reverse transcriptase (Invitrogen) with DNAse I (Ambion) treatment for 30 min. The one-tenth of the produced cDNA was amplified by PCR using Taq DNA polymerase (Invitrogen) and two reporter sequence-specific primers. The PCR products were fluorescently labeled by primer extension with 6-arboxyfluorescein (6-FAM) 5'-labeled reporter sequence-specific primer (2 min at 95 C, 20 s at 68 C and 10 min at 72 C) and these products were digested with 5U of HpaI (New England Biolabs) for 2h at 37 C. The fragments were purified using Qiaquick PCR columns (Qiagen), analyzed on an ABI 3130xL genetic analyzer (Applied Biosystems) with peak positions identified by using a set of X-rhodamine (ROX)-labeled MapMarker1000 molecular weight standards (BioVentures). The raw capillary electrophoresis data was processed using Attagraph software (Attagene).
In the case of `CC1CN1P(=O)(N1CC1C)N1CC1C` (stereo not given), the compound was classed as inactive.
Still for that read-out and setting: then `CCOP(=S)(OCC)SCSP(=S)(OCC)OCC`, with “inactive”; and `COP(=S)(OC)Oc1cc(Cl)c(Cl)cc1Cl`, with “inactive”; and `CCOP(=S)(OCC)SCCS(=O)(=O)CC`, with “inactive”.
On the same count and under the same terms, then `CCCCP(CCCC)CCCC`, with “inactive”; and `O=P(O)(O)CN(CP(=O)(O)O)CP(=O)(O)O`, with “inactive”.
`O=C(Cl)c1ccc(Cl)cc1`: the result was inactive.
For `N#CCc1ccc(Cl)cc1`, the result was inactive.
On the same count and under the same terms, then `CC(C)(C)c1cc(O)ccc1O`, with “inactive”; and `C=CCc1ccc(OC)cc1`, with “inactive”; and `Clc1ccc(C2(Cn3cncn3)CC(Br)CO2)c(Cl)c1` (stereo not given), with “inactive”.
The same measure, in the same setting: the result for `CC(=O)[O][Hg][c]1ccccc1` reads “inactive”; that for `Cl/C=C/Cl`, “inactive”; that for `O=[N+]([O-])c1c(Cl)c(Cl)cc(Cl)c1Cl`, “inactive”.
The same measure, in the same setting: the result for `BrCCBr` reads “inactive”; that for `ClC(Cl)=C(Cl)C(Cl)=C(Cl)Cl`, “inactive”.
`O=C(O)C(F)(F)C(F)(F)C(F)(F)C(F)(F)C(F)(F)C(F)(F)F`: the compound was classed as inactive.
For `CCCCOCCOC(C)=O`, the outcome was inactive.
For the compound `CCCCCCCCc1ccc(O)cc1`, the outcome was inactive and the AC50 is 43.7 µM (active).
With `CCC(=O)C(CC(C)N(C)C)(c1ccccc1)c1ccccc1` (stereo not given), the outcome was inactive.
With `CCOP(=S)(OCC)Oc1ccc(S(C)=O)cc1` (stereo not given), the call was inactive.
As to `O=[N+]([O-])c1ccc2c3c(cccc13)CC2`, the compound was classed as inactive.
The same measure, in the same setting: the result for `CC(=[OH+])/C=C(/C)[O-].CC(=[OH+])/C=C(/C)[O-].CC(=[OH+])/C=C(/C)[O-].[Fe]` reads “inactive”; that for `ClC1=C(Cl)[C@]2(Cl)[C@H]3[C@H]([C@H]4C=C[C@H]3C4)[C@@]1(Cl)C2(Cl)Cl`, “inactive”; that for `c1cc[c]([Hg][c]2ccccc2)cc1`, “inactive”.
On the same count and under the same terms, the result for `C=C(C)C(=O)[O][Sn]([CH2]CCC)([CH2]CCC)[CH2]CCC` reads “inactive”.
Same read-out and setting: the result for `CCC(C)c1cccc(C(C)CC)c1O` (stereo not given) reads “inactive”; that for `CC(C#N)CCC#N` (stereo not given), “inactive”.
For the compound `C[C@H]1CCCC(=O)CCC/C=C/c2cc(O)cc(O)c2C(=O)O1`, the compound was classed as inactive.
On the same count and under the same terms, the result for `CC(C)C1CCC(Cc2ccc(Cl)cc2)C1(O)Cn1cncn1` (stereo not given) reads “inactive”; that for `CC(C)OC(=O)Nc1ccccc1`, “inactive”; that for `CC(C)(c1ccccc1)c1ccc(O)c(C(C)(C)c2ccccc2)c1`, “inactive”.
Consider `Cc1ccccc1C(=O)Nc1cccc(OC(C)C)c1`, for which the result was inactive.
Turning to `CCC1(c2ccc(N)cc2)CCC(=O)NC1=O` (stereo not given), the outcome was inactive.
The same measure, in the same setting: the result for `COc1ccc(OC)c(C=O)c1` reads “inactive”.
Consider `CCOP(=S)(OCC)Oc1nc(Cl)c(Cl)cc1Cl`, for which the call was inactive.
The same measure, in the same setting: the result for `N#CCCO` reads “inactive”; that for `C=CC(=O)N(C)C`, “inactive”; that for `CC(=[OH+])/C=C(/C)[O-].CC(=[OH+])/C=C(/C)[O-].CC(=[OH+])/C=C(/C)[O-].[Al]`, “inactive”.

In general, AC50 refers to the concentration at which the activity in the assay is half-maximal.
